Tests used:
[1] = target: Ephrin type-A receptor 5 (Homo sapiens) (UniProt P54756); settings: at 10 µM
[2] = target: T1, Ephrin type-B receptor 1 (Homo sapiens) (UniProt P54762); settings: at 10 µM
T1 sequence (whole entry): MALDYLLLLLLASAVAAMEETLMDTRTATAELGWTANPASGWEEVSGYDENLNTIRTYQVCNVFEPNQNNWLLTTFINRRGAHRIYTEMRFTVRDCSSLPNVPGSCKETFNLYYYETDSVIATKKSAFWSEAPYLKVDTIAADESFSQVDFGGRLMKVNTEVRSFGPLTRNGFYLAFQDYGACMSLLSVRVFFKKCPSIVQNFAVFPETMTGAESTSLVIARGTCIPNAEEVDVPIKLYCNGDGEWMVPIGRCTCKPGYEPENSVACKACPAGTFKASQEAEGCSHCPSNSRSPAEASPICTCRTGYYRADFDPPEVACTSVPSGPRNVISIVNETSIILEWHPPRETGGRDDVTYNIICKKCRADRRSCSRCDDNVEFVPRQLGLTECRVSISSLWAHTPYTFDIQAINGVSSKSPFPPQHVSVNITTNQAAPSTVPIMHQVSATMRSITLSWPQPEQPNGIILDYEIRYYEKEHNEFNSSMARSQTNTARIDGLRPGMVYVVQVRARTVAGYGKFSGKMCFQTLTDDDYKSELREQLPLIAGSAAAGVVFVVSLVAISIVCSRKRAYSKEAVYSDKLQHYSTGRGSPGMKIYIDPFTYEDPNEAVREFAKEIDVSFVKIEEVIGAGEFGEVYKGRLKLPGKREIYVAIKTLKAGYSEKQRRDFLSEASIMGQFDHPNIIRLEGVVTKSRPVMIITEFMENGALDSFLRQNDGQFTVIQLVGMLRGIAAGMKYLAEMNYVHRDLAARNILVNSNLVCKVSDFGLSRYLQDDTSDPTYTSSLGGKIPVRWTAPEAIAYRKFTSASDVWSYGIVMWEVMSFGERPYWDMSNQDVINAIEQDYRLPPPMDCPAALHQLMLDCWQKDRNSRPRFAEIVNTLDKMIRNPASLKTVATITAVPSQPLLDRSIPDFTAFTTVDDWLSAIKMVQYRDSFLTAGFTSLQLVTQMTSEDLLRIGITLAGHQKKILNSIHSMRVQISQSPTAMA

[3] = target: T2, Ephrin type-B receptor 2 (Homo sapiens) (UniProt P29323); settings: at 10 µM
T2 sequence (whole entry): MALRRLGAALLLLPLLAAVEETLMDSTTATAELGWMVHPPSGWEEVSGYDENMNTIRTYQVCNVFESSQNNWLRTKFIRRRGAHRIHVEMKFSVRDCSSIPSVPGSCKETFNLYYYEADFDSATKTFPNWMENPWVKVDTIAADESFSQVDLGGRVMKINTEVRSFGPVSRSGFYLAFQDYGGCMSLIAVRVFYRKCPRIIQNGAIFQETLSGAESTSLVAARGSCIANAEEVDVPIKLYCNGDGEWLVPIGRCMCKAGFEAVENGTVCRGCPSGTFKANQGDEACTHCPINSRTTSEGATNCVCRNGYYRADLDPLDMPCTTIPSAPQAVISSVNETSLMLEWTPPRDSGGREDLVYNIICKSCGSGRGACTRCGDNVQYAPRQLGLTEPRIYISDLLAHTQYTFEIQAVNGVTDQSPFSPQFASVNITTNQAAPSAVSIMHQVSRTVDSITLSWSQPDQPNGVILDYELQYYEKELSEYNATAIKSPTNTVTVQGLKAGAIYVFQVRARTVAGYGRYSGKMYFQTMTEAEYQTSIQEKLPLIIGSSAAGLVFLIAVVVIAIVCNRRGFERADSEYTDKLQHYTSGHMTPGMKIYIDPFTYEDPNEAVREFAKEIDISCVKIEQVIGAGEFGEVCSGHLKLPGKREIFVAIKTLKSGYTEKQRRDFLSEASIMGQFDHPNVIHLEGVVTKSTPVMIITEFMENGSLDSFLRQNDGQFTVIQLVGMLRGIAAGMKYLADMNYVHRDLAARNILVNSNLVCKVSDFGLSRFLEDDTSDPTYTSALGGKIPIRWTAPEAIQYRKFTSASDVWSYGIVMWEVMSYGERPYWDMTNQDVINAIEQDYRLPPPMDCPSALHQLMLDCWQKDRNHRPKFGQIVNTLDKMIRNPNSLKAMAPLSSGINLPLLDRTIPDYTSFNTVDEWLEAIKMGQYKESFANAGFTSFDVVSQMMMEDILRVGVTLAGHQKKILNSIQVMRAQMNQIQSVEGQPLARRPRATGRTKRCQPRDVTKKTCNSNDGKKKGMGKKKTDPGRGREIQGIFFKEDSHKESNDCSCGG

[4] = target: T3, Ephrin type-B receptor 4 (Homo sapiens) (UniProt P54760); settings: at 1 µM
T3 sequence (whole entry): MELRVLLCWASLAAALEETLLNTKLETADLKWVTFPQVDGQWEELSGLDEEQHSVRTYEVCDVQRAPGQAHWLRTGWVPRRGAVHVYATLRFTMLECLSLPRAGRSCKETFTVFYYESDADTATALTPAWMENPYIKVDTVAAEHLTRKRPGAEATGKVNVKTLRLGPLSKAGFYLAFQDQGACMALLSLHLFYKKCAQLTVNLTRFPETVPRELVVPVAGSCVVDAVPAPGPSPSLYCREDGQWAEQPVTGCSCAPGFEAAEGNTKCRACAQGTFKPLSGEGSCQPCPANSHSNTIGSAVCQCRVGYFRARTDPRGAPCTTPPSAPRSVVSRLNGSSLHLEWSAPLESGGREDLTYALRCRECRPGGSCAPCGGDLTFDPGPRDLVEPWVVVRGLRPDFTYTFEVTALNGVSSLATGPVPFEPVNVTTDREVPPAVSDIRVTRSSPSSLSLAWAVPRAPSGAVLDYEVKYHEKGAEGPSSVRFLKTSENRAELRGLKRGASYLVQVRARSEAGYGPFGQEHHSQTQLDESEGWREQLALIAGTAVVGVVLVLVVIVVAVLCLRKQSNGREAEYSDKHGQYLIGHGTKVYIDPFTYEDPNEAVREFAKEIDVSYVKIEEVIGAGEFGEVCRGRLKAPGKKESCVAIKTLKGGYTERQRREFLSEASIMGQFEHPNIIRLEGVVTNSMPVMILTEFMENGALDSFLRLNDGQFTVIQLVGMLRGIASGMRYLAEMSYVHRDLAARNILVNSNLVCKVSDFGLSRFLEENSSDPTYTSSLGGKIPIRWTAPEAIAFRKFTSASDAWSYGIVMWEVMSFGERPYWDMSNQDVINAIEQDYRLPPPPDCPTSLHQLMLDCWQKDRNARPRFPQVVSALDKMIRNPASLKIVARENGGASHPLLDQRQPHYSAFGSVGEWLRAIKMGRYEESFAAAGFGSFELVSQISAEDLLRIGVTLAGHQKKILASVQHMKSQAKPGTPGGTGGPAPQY

[5] = target: T3, Ephrin type-B receptor 4 (Homo sapiens); settings: at 10 µM
[6] = target: Receptor tyrosine-protein kinase erbB-4 (Homo sapiens) (UniProt Q15303); settings: at 1 µM
Chain of Receptor tyrosine-protein kinase erbB-4 (Homo sapiens) (Q15303 whole entry): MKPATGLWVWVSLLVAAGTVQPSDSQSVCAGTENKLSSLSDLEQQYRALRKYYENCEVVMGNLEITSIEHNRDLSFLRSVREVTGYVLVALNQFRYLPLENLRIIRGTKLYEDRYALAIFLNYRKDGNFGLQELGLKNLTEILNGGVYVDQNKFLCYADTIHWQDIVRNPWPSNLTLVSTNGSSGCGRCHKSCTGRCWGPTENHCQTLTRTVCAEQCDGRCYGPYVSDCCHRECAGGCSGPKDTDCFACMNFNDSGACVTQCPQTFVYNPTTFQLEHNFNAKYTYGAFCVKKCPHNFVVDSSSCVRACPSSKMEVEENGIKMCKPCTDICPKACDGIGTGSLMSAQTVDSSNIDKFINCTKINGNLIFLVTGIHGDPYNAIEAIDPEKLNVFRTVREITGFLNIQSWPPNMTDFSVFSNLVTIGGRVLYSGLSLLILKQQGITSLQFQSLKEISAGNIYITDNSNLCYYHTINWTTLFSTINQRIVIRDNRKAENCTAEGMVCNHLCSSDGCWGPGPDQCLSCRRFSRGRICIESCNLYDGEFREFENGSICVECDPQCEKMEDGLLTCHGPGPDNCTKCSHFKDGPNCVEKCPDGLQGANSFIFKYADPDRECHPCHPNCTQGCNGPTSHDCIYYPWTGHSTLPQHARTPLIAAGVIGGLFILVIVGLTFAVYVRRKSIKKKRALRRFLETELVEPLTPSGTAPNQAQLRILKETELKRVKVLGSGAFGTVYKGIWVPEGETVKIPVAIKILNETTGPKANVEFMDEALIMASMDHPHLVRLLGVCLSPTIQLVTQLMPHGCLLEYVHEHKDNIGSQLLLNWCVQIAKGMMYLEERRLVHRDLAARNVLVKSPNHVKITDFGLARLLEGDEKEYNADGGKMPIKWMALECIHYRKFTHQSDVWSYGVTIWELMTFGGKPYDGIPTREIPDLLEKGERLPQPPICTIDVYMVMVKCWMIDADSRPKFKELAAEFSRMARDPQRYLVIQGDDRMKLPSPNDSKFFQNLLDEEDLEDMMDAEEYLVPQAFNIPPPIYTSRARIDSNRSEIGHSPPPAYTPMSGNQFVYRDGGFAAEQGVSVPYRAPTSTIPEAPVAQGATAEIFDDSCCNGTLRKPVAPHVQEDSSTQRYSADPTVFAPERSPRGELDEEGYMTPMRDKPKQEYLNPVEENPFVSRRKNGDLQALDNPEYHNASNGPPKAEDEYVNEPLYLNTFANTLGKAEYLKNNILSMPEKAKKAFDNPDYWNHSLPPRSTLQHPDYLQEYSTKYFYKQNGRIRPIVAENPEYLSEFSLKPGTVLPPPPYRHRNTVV

[7] = target: Focal adhesion kinase 1 (Homo sapiens) (UniProt Q05397); settings: at 1 µM
Chain of Focal adhesion kinase 1 (Homo sapiens) (Q05397 2-1052 limits assumed): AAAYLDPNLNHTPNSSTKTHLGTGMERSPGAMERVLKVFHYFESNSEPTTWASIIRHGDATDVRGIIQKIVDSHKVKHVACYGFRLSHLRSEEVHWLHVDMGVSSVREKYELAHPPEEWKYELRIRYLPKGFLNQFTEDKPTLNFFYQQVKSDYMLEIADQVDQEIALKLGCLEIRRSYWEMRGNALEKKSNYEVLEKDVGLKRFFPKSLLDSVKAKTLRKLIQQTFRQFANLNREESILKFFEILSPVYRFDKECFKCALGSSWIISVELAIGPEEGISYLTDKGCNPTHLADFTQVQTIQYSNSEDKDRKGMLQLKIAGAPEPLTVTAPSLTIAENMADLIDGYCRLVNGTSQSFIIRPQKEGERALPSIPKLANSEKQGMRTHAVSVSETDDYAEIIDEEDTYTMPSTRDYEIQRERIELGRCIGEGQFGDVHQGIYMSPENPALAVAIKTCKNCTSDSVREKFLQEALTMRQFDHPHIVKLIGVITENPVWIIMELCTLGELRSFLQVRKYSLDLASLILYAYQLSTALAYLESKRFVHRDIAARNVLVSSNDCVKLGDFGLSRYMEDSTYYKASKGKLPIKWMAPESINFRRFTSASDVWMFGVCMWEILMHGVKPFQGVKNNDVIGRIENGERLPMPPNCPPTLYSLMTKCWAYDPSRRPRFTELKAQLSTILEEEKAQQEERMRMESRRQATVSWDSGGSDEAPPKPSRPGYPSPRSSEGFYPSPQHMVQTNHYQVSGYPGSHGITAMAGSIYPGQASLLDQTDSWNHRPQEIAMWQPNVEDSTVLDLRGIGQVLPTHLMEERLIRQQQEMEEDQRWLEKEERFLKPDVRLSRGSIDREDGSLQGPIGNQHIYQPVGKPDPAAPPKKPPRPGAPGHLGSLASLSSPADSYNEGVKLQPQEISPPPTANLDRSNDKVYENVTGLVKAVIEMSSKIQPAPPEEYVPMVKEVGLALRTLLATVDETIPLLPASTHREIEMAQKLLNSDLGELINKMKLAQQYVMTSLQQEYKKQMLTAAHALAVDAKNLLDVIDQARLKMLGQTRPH

Chain of Ephrin type-A receptor 5 (Homo sapiens) (P54756 whole entry): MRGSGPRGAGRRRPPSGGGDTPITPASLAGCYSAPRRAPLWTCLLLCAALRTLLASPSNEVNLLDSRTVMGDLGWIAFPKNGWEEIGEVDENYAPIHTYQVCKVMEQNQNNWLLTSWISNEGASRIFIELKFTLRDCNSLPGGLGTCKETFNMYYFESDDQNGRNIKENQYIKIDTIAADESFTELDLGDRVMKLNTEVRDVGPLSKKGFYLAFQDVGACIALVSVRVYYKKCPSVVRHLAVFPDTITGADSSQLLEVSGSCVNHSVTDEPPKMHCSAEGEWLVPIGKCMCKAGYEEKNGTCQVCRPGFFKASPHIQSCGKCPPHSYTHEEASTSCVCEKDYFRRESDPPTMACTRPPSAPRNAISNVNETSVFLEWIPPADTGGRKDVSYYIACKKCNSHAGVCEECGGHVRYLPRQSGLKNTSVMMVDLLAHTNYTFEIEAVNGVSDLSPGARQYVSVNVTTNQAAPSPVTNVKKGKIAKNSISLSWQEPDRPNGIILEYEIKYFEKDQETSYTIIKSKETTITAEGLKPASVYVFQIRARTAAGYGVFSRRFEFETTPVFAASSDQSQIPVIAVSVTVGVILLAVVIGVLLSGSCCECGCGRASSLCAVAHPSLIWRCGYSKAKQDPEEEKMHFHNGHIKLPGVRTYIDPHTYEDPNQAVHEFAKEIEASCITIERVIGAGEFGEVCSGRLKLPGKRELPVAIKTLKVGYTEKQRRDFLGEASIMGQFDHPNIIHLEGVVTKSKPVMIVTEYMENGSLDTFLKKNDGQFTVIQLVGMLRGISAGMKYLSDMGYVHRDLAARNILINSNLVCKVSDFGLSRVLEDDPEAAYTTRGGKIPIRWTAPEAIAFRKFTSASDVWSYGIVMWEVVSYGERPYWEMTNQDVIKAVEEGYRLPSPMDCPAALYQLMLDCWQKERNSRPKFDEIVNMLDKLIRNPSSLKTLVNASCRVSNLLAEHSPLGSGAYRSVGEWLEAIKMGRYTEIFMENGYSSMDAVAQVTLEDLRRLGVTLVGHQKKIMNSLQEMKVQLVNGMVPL

## COc1ccc2c(c1)/C(=C/c1cnc[nH]1)C(=O)N2
[1]
  residual activity: 81%
[2]
  residual activity: 59%
[3]
  residual activity: 97%
[4]
  residual activity: 98%
[5]
  residual activity: 77%
[6]
  residual activity: 127%
[7]
  residual activity: 99%

— ChEMBL document CHEMBL2218924, “A broad activity screen in support of a chemogenomic map for kinase signalling research and drug discovery” (Biochem J, 2013)
